About 79,000 compounds went through this panel and 15% of them were active in at least one assay; those are over-represented in the sample as a whole. Activity calls are given as the source filed them. No stated cut-off is given here; in the data, active means growth inhibition above about 70%; inactive means the rest.
How the values were obtained:
[1] = NCI Yeast Anticancer Drug Screen. Data for the rad52 strain (AID 147);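 further: 0% = growth of vehicle-treated control cultures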; conditions: S. cerevisiae rad52 mutant growth inhibition, stronger effect = higher value
Summary of the method: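 Growth of repair-deficient yeast cells was compared between compound-treated and vehicle-treated cultures to give percent inhibition.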

[2] = NCI Yeast Anticancer Drug Screen. Data for the wt1 strain (AID 149);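 further: 0% = growth of vehicle-treated wt1 cultures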; conditions: S. cerevisiae wt1 strain (SPY 50644) growth inhibition, stronger effect = higher value
Summary of the method: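 Using yeast strain wt1, compound-induced growth inhibition was determined against vehicle-treated cultures.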

[3] = NCI Yeast Anticancer Drug Screen. Data for the rad50EPP+ strain (AID 151);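 further: 0% = growth of vehicle-treated control cultures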; conditions: S. cerevisiae rad50 mutant strain, stronger effect = higher value
Summary of the method: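 Measured: growth inhibition of rad50EPP+ yeast. Reference: vehicle-treated controls. Screen uses strains with defined genetic alterations in DNA damage repair or cell cycle control.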

[4] = NCI Yeast Anticancer Drug Screen. Data for the mgt1 strain (AID 153); conditions: S. cerevisiae mgt1 mutant growth inhibition, stronger effect = higher value
Summary of the method: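 Compounds were applied to mgt1 mutant yeast, and growth was then compared against vehicle-treated control cultures to give percent inhibition.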

[5] = NCI Yeast Anticancer Drug Screen. Data for the rad50 strain (AID 155);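 further: 0% = growth of vehicle-only cultures of the same strain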; conditions: S. cerevisiae rad50 strain growth inhibition, stronger effect = higher value
Summary of the method: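 Relative growth inhibition (compound vs vehicle) was measured in yeast with a defined repair-gene alteration.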

[6] = NCI Yeast Anticancer Drug Screen. Data for the mec2-1 strain (AID 157); conditions: S. cerevisiae mec2-1 strain, stronger effect = higher value
Summary of the method: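 Compounds were applied to mec2-1 yeast cells. Their growth was then compared with that of vehicle-treated cultures to give growth inhibition.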

[7] = NCI Yeast Anticancer Drug Screen. Data for the rad14 strain (AID 159);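 further: 0% = growth of vehicle-treated control cultures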; conditions: S. cerevisiae rad14 strain growth inhibition, stronger effect = higher value
Summary of the method: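 Screen for anticancer potential: a yeast strain altered in DNA damage repair is grown with compound, and reduced growth is quantified against vehicle controls.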

[8] = NCI Yeast Anticancer Drug Screen. Data for the sgs1 mgt1 strain (AID 161);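 further: 0% = growth of cultures given vehicle only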; conditions: S. cerevisiae sgs1 mgt1 strain, stronger effect = higher value
Summary of the method: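 This yeast growth screen uses a strain with defined DNA-repair lesions; compound-treated growth is compared with vehicle-treated growth.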

[9] = NCI Yeast Anticancer Drug Screen. Data for the CLN2oe strain (AID 163);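 further: 0% = growth of vehicle-only control cultures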; conditions: S. cerevisiae CLN2oe strain, stronger effect = higher value
Summary of the method: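 Cells of an engineered yeast line with disturbed cell-cycle regulation are treated with compound. Inhibition of growth is then calculated relative to the vehicle-treated reference.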

[10] = NCI Yeast Anticancer Drug Screen. Data for the cln2 rad14 strain (AID 165);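 further: 0% = growth equal to vehicle treated cultures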; conditions: S. cerevisiae cln2 rad14 strain, stronger effect = higher value
Summary of the method: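 Strain: cln2 rad14 yeast, altered in cell cycle control and DNA damage repair. Read-out: growth inhibition vs vehicle.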

[11] = NCI Yeast Anticancer Drug Screen. Data for the bub3 strain (AID 167); conditions: S. cerevisiae bub3 mutant strain, stronger effect = higher value
Summary of the method: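 Screening used yeast with an engineered genetic alteration affecting cell cycle control. Compound-exposed cultures were compared with vehicle cultures, and reduced growth was taken as inhibition.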

[12] = NCI Yeast Anticancer Drug Screen. Data for the wt2 strain (AID 169);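 further: 0% = growth of vehicle-treated yeast cultures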; conditions: S. cerevisiae wt2 strain growth inhibition, stronger effect = higher value
Summary of the method: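 Growth of compound-treated yeast is measured and expressed as inhibition relative to vehicle-only controls.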

[13] = NCI Yeast Anticancer Drug Screen. Data for the sgs1 strain (AID 173);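 further: 0% = growth of vehicle-only control cultures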; conditions: S. cerevisiae sgs1 mutant, stronger effect = higher value
Summary of the method: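 Strain with an altered DNA repair or cell cycle pathway exposed to compound. Growth then measured. Value = inhibition versus vehicle control.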

[14] = NCI Yeast Anticancer Drug Screen. Data for the mlh1 rad18 strain (AID 175); conditions: S. cerevisiae mlh1 rad18 strain growth inhibition, stronger effect = higher value
Summary of the method: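 A repair-deficient yeast strain is exposed to test compound, and growth is scored relative to vehicle-treated controls.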

[15] = NCI Yeast Anticancer Drug Screen. Data for the rad18 strain (AID 177); conditions: S. cerevisiae rad18 mutant growth inhibition, stronger effect = higher value
Summary of the method: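 DNA-repair-defective yeast; compound treatment; growth inhibition scored against vehicle.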

[16] = at 5.0 µM (retest, dose inferred, filed as 0.5)
[17] = at 50.0 µM (retest, dose inferred, filed as 5.0)

Measured: growth inhibition

COc1cccc(C(NC2=NCCC=N2)c2cc3c(cc2O)OCO3)c1O (stereo not drawn)
inactive: [1]; at 1.2 µM -1% | [1]; at 3.7 µM 2% | [1]; at 11.0 µM 21% | [1]; at 33.0 µM 56% | [1]; at 100.0 µM 66% | [2]; at 1.2 µM -2% | [2]; at 3.7 µM -4% | [2]; at 11.0 µM 2% | [2]; at 33.0 µM 5% | [2]; at 100.0 µM 8% | [3]; at 1.2 µM -9% | [3]; at 3.7 µM -9% | [3]; at 11.0 µM -4% | [3]; at 33.0 µM 6% | [3]; at 100.0 µM 9% | [4]; at 1.2 µM -1% | [4]; at 3.7 µM -5% | [4]; at 11.0 µM 12% | [4]; at 33.0 µM -22% | [4]; at 100.0 µM 10% | [5]; at 1.2 µM -1% | [5]; at 3.7 µM -1% | [5]; [16] -11% | [5]; at 11.0 µM -36% | [5]; at 33.0 µM 26% | [5]; at 50.0 µM 41.8% | [5]; at 100.0 µM 39% | [6]; at 1.2 µM 1% | [6]; at 3.7 µM -3% | [6]; [16] -20% | [6]; at 11.0 µM 7% | [6]; at 33.0 µM 15% | [6]; [17] 61% | [6]; at 50.0 µM 23.6% | [6]; at 100.0 µM 22% | [7]; at 1.2 µM 6% | [7]; at 3.7 µM 5% | [7]; at 11.0 µM 8% | [7]; at 33.0 µM 12% | [7]; at 100.0 µM 29% | [8]; [16] -47% | [9]; at 1.2 µM -2% | [9]; at 3.7 µM -8% | [9]; at 11.0 µM -1% | [9]; at 33.0 µM 4% | [9]; at 100.0 µM 21% | [10]; [16] 26% | [10]; [17] 13% | [10]; at 50.0 µM 44.6% | [11]; at 1.2 µM -9% | [11]; at 3.7 µM -3% | [11]; [16] -57% | [11]; at 11.0 µM -3% | [11]; at 33.0 µM -1% | [11]; at 50.0 µM 37.5% | [11]; at 100.0 µM 5% | [12]; at 1.2 µM 0% | [12]; at 3.7 µM 1% | [12]; at 11.0 µM 5% | [12]; at 33.0 µM 18% | [12]; at 100.0 µM 25% | [13]; at 1.2 µM 4% | [13]; at 3.7 µM 6% | [13]; at 11.0 µM 21% | [13]; at 33.0 µM 46% | [13]; at 100.0 µM 57% | [14]; [16] -31% | [14]; at 50.0 µM 49.2% | [15]; at 1.2 µM -2% | [15]; at 3.7 µM 0% | [15]; at 11.0 µM 9% | [15]; at 33.0 µM 23% | [15]; at 100.0 µM 56%
active: [5]; [17] 72% | [8]; [17] 77% | [8]; at 50.0 µM 72.3% | [11]; [17] 73% | [14]; [17] 72%

Source: PubChem BioAssay (NCI)
